This is an account of results in PubChem BioAssay AID624296 (National Center for Advancing Translational Sciences (NCATS), 2012).

Hit rate of the full screen: of about 350,000 compounds, about 9,900 (2.8%) were called active. Where a call stands in place of a potency, no number is given. Inconclusive results (about 15%) are left out. Calls follow the shape of the dose curve; as a rule, active = well fitted activation curve with a large enough effect; inconclusive = small, poorly fitted or top-dose-only effect; inactive = no such curve, though single readings can be large or run the other way. For the sample, actives were picked, then their nearest neighbours and some compounds at random.
Potency is read from the fitted curve at half-maximal effect.

The nature of the experiment: A quantitative high throughput screen for small molecules that induce DNA re-replication in MCF 10a normal breast cells. Also: nearly all actives have a fitted effect of over 50% in size. The settings on record: MCF 10A DNA re-replication, Hoechst nuclear intensity, 48 h; series mostly up to 46.1 µM.
For the compound `COc1ccc(Cl)cc1NC(=O)CN(C)CC(=O)Nc1ccc2c(c1)OCO2`, the Potency entry is “inactive”.
The result for `CCCOc1ccc(Cn2ccnc2)cc1[N+](=O)[O-]` reads “inactive”.
The result for `COc1ccc(CCNC(=O)CCn2c(=O)c3ccccc3n(CC(=O)NCC3CCCO3)c2=O)cc1OC` (stereo unspecified) reads “inactive”; that for `CCCOC(=O)c1[nH]c2c(c1C)C(=O)CC(c1cccs1)C2` (stereo unspecified), 0.206 µM (active); that for `COc1ccccc1Cn1c(=S)[nH]c2cc(C(=O)N3CCN(C)CC3)ccc2c1=O`, “inactive”.
On to `CC(C)(C)S(=O)(=O)N1Cc2cc(CO)cc(CCO)c2[C@H]1CCO`, for which the Potency entry is “inactive”.
For `O=C(COc1ccc(F)cc1Br)NCC1COc2ccccc2O1` (stereo unspecified), the Potency result was “inactive”.
As for `CCOc1cc(NC(=O)c2ccccc2C(=O)O)c(OCC)cc1NC(=O)c1ccccc1F`, the Potency result was “inactive”.
As to `C=CCN1C2CCCC1CC(NC(=S)Nc1cccc(OC)c1)C2` (stereo unspecified), the Potency entry was “inactive”.
The result for `Cc1ccc(NC(=O)CC2S/C(=N/N=C3\CCCc4ccccc43)NC2=O)cc1` (stereo unspecified) reads 14.6 µM (active); that for `O=C1COc2ccc(C(=O)CSc3ccc(Br)cc3)cc2N1`, “inactive”.
As to `NC(=O)c1ccccc1N(Cc1ccccc1)S(=O)(=O)c1ccccc1`, the Potency result was “inactive”.
The entry for `Cc1oc2cc(Br)c(O)c(Br)c2c1C(=O)c1ccccc1` is “inactive”; for `CC(=O)c1sc(NC(=O)CCCOc2ccccc2C)nc1C` it is “inactive”.
The result for `O=C(NCc1ccccc1)c1ccc(S(=O)(=O)Nc2cccc(C(F)(F)F)c2)cc1` reads “inactive”; that for `COc1ccccc1N(CC(=O)Nc1c(C)n(C)n(-c2ccccc2)c1=O)S(=O)(=O)c1ccccc1`, “inactive”.
Consider `COC(=O)C1=C(C)OC(N)=C(C#N)C1c1cc(OC)ccc1OC` (stereo unspecified), for which the Potency entry was “inactive”.
The result for `O=C(O)C1C2C=CC(O2)C1C(=O)Nc1ccccn1` (stereo unspecified) reads “inactive”; that for `CCOc1ccc2nc(N3CCCN(C(=O)Nc4ccccc4C)CC3)c(C#N)cc2c1`, 16.4 µM (active).
The result for `CCN(CC(=O)Nc1cc(Cl)ccc1C)C(=O)CSCc1ccccc1` reads “inactive”; that for `Cc1noc(C)c1COc1ccc(C(=O)NCCOc2ccccc2)cc1`, “inactive”.
The result for `CC1CCCCC1NC(=O)Cn1cnc2c1c(=O)n(C)c(=O)n2C` (stereo unspecified) reads “inactive”.
For `CSc1ccc(/C=N/NC(=O)c2cccc(Cl)c2)cc1`, the Potency result was “inactive”.
Regarding `CCCN1C2CCCC1CC(NC(=O)NC13CC4CC(CC(C4)C1)C3)C2` (stereo unspecified), the Potency result is “inactive”.
The entry for `Nc1ncnc2c1ncn2[C@@H]1O[C@H](CNCc2cccn2-c2nccs2)[C@@H](O)[C@H]1O` is “inactive”; for `c1ccc(CNc2ncnc3[nH]ncc23)cc1` it is “inactive”; for `Cc1cc(NC(=O)C(C)SCC(=O)Nc2cccc(S(=O)(=O)N3CCCCCC3)c2)no1` (stereo unspecified) it is “inactive”.
The figure for `COc1ccc(Nc2ccc3ccccc3c2)cc1` is 23.1 µM (active).
The entry for `O=C1NCC(c2ccccc2)(c2ccccc2)C(=O)N1` is “inactive”; for `C=CCO/N=C(\C)c1c(O)c(C)c(-c2ccccc2)n(-c2ccccc2)c1=O` it is “inactive”; for `CCOc1ccccc1Nc1nnc(SCC(=O)NCC2CCCO2)s1` (stereo unspecified) it is “inactive”.
For `O=C(N/N=C/c1sc(N2CCCCC2)nc1-c1cccs1)c1cccnc1`, the Potency is 0.461 µM (active).
The entry for `O=C(COc1ccc(Cl)cc1Cl)N/N=C/c1ccccn1` is “inactive”; for `Cc1ccc(S(=O)(=O)N2CCN(C(=O)COC(=O)CNC(=O)c3ccc(C(C)(C)C)cc3)CC2)c(C)c1` it is “inactive”.
As to `CCCCNS(=O)(=O)CCNCc1ccccc1OC`, the Potency entry is “inactive”.
The result for `Cc1cc(C(=O)COc2ccccc2Cl)c(C)n1C1CC1` reads “inactive”.
As for `Cc1ccc(NC(=O)C(c2ccccc2)N2CCN(C(=O)c3ccco3)CC2)cc1` (stereo unspecified), the Potency result is “inactive”.
Take `CCCCCCCCCCOC(=O)Cn1c(COc2ccc(C)cc2)[n+](C)c2ccccc21`: the Potency is 23.1 µM (active).
As to `CCc1nc2sc(C(=O)O)c(N)c2c2c1CCCC2`, the Potency entry is “inactive”.
The entry for `Cc1ccc(-c2cc(C(=O)Nc3nn[nH]n3)c3ccccc3n2)c(C)c1` is “inactive”; for `COc1ccc(OC)c(NC(=O)c2sc3nc(C)cc(C)c3c2N)c1` it is 11.6 µM (active); for `Cc1cc(C)c(C#N)c(SCC(=O)N(CC(C)C)C2CCS(=O)(=O)C2)n1` (stereo unspecified) it is “inactive”.
The entry for `O=C(CN1C(=O)NC2(CCCCC2)C1=O)N1CCN(C(=O)c2cccs2)CC1` is “inactive”.
Take `COc1ccc(/C=N/NC(=O)CNC(=O)c2ccc(S(=O)(=O)N3CCCC3)cc2)c(OC)c1`: the Potency entry was “inactive”.
The entry for `NC1=NOC(=O)C1C1CCCCC1` (stereo unspecified) is “inactive”.
Take `COc1ccc(Nc2nnc(C)c3ccccc23)cc1`: the Potency entry was “inactive”.
The result for `CCOc1ccc(N2C(=O)CSC2=NC#N)cc1` reads “inactive”.
Regarding `CC(C)CN1CC(C)C(=O)N(c2ccccc2)C1=S` (stereo unspecified), the Potency result was “inactive”.
Consider `COc1ccccc1-n1nnnc1S(=O)(=O)Cc1ccc(Cl)cc1`, for which the Potency is 16.4 µM (active).
Regarding `COc1cc(CNCCN(C)C)ccc1OCc1c(F)cccc1Cl`, the Potency result was “inactive”.
`COc1ccc(CNC(=O)c2cc3c(=O)n4ccccc4nc3n(CC3CCCO3)c2=N)cc1` (stereo unspecified): the Potency was 9.2 µM (active).
The result for `Nc1ccc2c(c1)C(O)c1ccc(Cl)cc1-2` (stereo unspecified) reads “inactive”; that for `Cc1nn(-c2ccccc2)c(Cl)c1C(=O)Nc1ccccc1`, “inactive”; that for `Cc1cccc(CS(=O)(=O)c2ncc(Cl)c(C(=O)Nc3ccc(F)cc3)n2)c1`, “inactive”.
The result for `CCOC(=O)c1c(C)oc2cc(Sc3ccccc3)c(O)c(O)c12` reads “inactive”; that for `Cc1cccc(C)c1NC(=O)COC(=O)c1c(C)nn(-c2ccccc2)c1C`, “inactive”.
As to `COc1ccc(C(=O)NN(C)c2nc(-c3ccccc3)cc(C)c2S(C)(=O)=O)cc1`, the Potency result is “inactive”.
On to `COc1cc(C2C(C(=O)c3ccc(C)o3)=C(O)C(=O)N2CCc2ccccc2)ccc1O` (stereo unspecified), for which the Potency result was “inactive”.
The result for `O=c1c2ccccc2ncn1CCc1ccncc1` reads “inactive”; that for `COc1ccc(C(CNC(=O)c2cc(S(=O)(=O)Nc3cccc(C)c3)ccc2C)N2CCCC2)cc1` (stereo unspecified), “inactive”; that for `Cc1csc(NC(=O)c2ccc(-c3ccc(Cl)cc3Cl)o2)n1`, 18.4 µM (active).
For the compound `CC(=O)Nc1ccc(-c2cn3cccnc3n2)cc1`, the Potency result was “inactive”.
The entry for `CCCCCCSc1ccc([C@@H]2[C@H]3C(=O)N(CC)C(=O)[C@H]3[C@]3(C(=O)OC)CCCCN23)cc1` is “inactive”; for `CC(C)CCSc1ncnc2c1oc1nc3c(cc12)COC(C)(C)C3` it is 5.8 µM (active).
Turning to `CN(c1ccccc1)S(=O)(=O)c1cc(C(=O)N2CCN(c3ncccn3)CC2)ccc1Cl`, the Potency was 20.6 µM (active).
The entry for `COC[C@@H]1NS(=O)(=O)c2ccc(Br)cc2O[C@H]1c1ccccc1` is “inactive”.
